Assay results: the supplement of paper PMC13380429

System: Vero E6 infected with SARS-CoV-2
Assay: inhibition of SARS-CoV-2 cytopathic effect; higher = more antiviral protection, active = above 15
Conditions: 48 h

Measured: inhibition of SARS-CoV-2 cytopathic effect

Sc1ncnc2nc[nH]c12 [mercaptopurine]
inactive: 1 nM -0.65% | 8.33 nM 1.59% | 100 nM 2.14% | 833.33 nM 1.92% | 10000 nM 0.56%

CCO[C@@H](Cc1ccc(OCCc2ccc(OS(C)(=O)=O)cc2)cc1)C(=O)O [tesaglitazar]
inactive: 1 nM -2.83% | 8.33 nM -3.5% | 100 nM 0.15% | 833.33 nM -2.48% | 10000 nM 1.52%

COc1ccc2[nH]c([S@@+]([O-])Cc3ncc(C)c(OC)c3C)nc2c1 [esomeprazole]
inactive: 1 nM -1.94% | 8.33 nM -1.72% | 100 nM -0.5% | 833.33 nM -0.9% | 10000 nM 0.21%

Nc1ncnc2c1ncn2[C@@H]1O[C@@H]2COP(=O)(O)O[C@H]2[C@H]1O [cyclic-AMP]
inactive: 1 nM 3.59% | 8.33 nM -0.53% | 100 nM -1.76% | 833.33 nM -5.14% | 10000 nM 0.34%

c1cc(Nc2cc(C3CC3)n[nH]2)nc(Nc2ccc3[nH]cnc3c2)n1
inactive: 1 nM -2.31% | 8.33 nM -1.82% | 100 nM -0.35% | 833.33 nM -0.79% | 10000 nM 5.62%

CCC[C@@H]1C[C@@H](C(=O)N[C@@H]([C@H]2O[C@H](SC)[C@H](O)[C@@H](O)[C@H]2O)[C@H](C)Cl)N(C)C1
inactive: 1 nM 0.61% | 8.33 nM -0.55% | 100 nM -0.83% | 833.33 nM -2.28% | 10000 nM -4.1%

CC(C)c1c(NC(=O)Nc2ccc(Cl)cc2)c(=O)n(-c2ccccc2)n1C
inactive: 1 nM 0.15% | 8.33 nM 0.39% | 100 nM 0.07% | 833.33 nM -1.16% | 10000 nM -0.11%
